Assay results as given in ChEMBL document CHEMBL1157539, “Thousands of chemical starting points for antimalarial lead identification” (Nature, 2010).
Non-standard residues stand in square brackets, D forms with d. Residues, ends and D or L forms follow the SMILES beside them. *: point of attachment. Butanoyl(4-(4-HOPh)) = O=C(CCCc1ccc(O)cc1)*

Experiments:
Assay type in all cases: functional
Plasmodium falciparum [1] = experiment: GSK_TCMDC: Inhibition of Plasmodium falciparum 3D7 in whole red blood cells, using parasite LDH activity as an index of growth. Test compounds present at 2uM
Plasmodium falciparum [2] = experiment: GSK_TCMDC: Inhibition of Plasmodium falciparum Dd2 in whole red blood cells, using parasite LDH activity as an index of growth. Test compounds present at 2uM
HepG2 = experiment: GSK_TCMDC: Percent inhibition of human HepG2 cell line. Test compounds present at 10uM.

Structure (SMILES)	Inhibition (Plasmodium falciparum [1])	Inhibition (Plasmodium falciparum [2])	Inhibition (HepG2)
Cc1cccc2nc(-c3ccc(-c4ccc(CN5CCN(c6ccncc6)CC5)cc4)s3)[nH]c12.O=C(O)C(F)(F)F	100%	98%	85%
COc1ccc(Cl)cc1N1CCN(CCCNC(=O)c2ccc(-c3nc4ccc(C(F)(F)F)cc4[nH]3)c(C)c2)CC1	95%	14%	6%
O=C(Cn1c2ccccc2c(=O)c2ccc(Cl)cc21)Nc1ccc(C(F)(F)F)cc1	99%	100%	30%
Oc1cccc(-c2nc3cc(C4=NC5CCCCC5N4)ccc3[nH]2)c1 (stereo not drawn)	94%	99%	3%
CNC(=O)c1ccccc1Nc1nc(Nc2ccc(N3CCOCC3)cc2)ncc1Cl.Cl	97%	97%	75%
O=C(/C=C/c1ccc(Cl)c(Cl)c1)NCCCCCN1CCC(NC(=S)Nc2ccc(Cl)cc2)CC1	99%	41%	62%
COc1ccc2[nH]c(C(=O)Nc3cccc(-c4ccc(CN(C)C)cc4)c3)cc2c1	100%	34%	23%
c1ccc2cc3c(NCCN4CCOCC4)ccnc3cc2c1	99%	98%	0%
COc1ccc2nccc([C@@H](O)CN3CCC(NC(=O)c4ccc(Cl)c(Cl)c4)CC3)c2c1	96%	57%	21%
COc1ccc(CCNc2nc(SCc3ccccc3Cl)nc3ccccc23)cc1OC	94%	2%	27%
CC[C@H]1CN(Cc2ccco2)CC[C@H]1CCCc1ccnc2ccc(O)cc12	93%	14%	31%
O=C(Nc1cccc(-c2nc3ccccc3[nH]2)c1)c1cccc(NC(=O)c2ccco2)c1	91%	45%	9%
CCN(CC)CCN(Cc1ccc(-c2ccc(C(F)(F)F)cc2)cc1)C(=O)Cn1c(CCc2ccc(F)c(F)c2F)nc(=O)c2ccc(F)cc21.O=C(O)C(O)C(O)C(=O)O	98%	46%	19%
CCCCN(C(=O)c1ccccc1Cl)c1nnc(-c2ccccc2C)s1	90%	86%	12%
CN(C)c1ccc(-c2ccc(C(=O)NC3CCN(Cc4cccc(C(F)(F)F)c4)CC3)s2)cc1.O=C(O)C(F)(F)F	96%	77%	35%
Cc1c2ccc(N(C)c3ccnc(Nc4ccc5c(c4)nc(NC(C)C)n5C)n3)cc2nn1C.Cl	100%	100%	2%

Structure (SMILES)	Inhibition (Plasmodium falciparum [1])	Inhibition (Plasmodium falciparum [2])	Inhibition (HepG2)
Cc1cc(NCCC(=O)NCCOc2ccccc2)nc(NCCc2ccccc2)n1.O=C(O)C(F)(F)F	99%	9%	0%
COc1ccc(CN(C)CCCOc2ccc(NC(=O)C=Cc3ccc(C(C)(C)C)cc3)cc2)cc1OC	100%	87%	14%
O=C(/C=C/c1ccc(Cl)c(Cl)c1)NCCCCCN1CCC(NC(=O)Nc2cccc(C(F)(F)F)c2)CC1	100%	11%	61%
CCOc1ccc(C(=O)Nc2cc(Br)c3c(c2)CNCC3)cc1C(F)(F)F.Cl	98%	22%	15%
CC(C)(C)OC(=O)NCc1ccc(Nc2nnc(-c3cccc(OCC(=O)NCc4cc(C(F)(F)F)cc(C(F)(F)F)c4)c3)o2)cc1	90%	19%	32%
Cn1c(=O)c2cc(C(=O)NCCCN3CCCCCC3)sc2c2ccccc21	99%	99%	32%
O=C(NCc1ccc(Cl)c(Cl)c1)c1cc(CNC2CCNCC2)ccc1O	82%	2%	2%
Cc1[nH]c2ccc(NS(C)(=O)=O)cc2c1C1CCN(CCC2CCN(C(=O)/C=C/c3ccc(Cl)c(Cl)c3)CC2)CC1	100%	94%	23%
O=C(Nc1ccc(Cl)cc1Cl)NC1CCN(CCCCCNC(=O)C2CC2c2ccc(Cl)c(Cl)c2)CC1 (stereo not drawn)	100%	30%	67%
CCN(CC)CCN(Cc1ccc(-c2ccc(C(F)(F)F)cc2)cc1)C(=O)Cn1c(CCc2cccc(F)c2F)nc(=O)c2cc(C)ccc21.O=C(O)C(O)C(O)C(=O)O	95%	43%	19%
CC(C)C[C@H](NC(=O)c1ccc(OCCN2CCOCC2)cc1)C(=O)N[C@H](/C=N/N(C)C(=O)c1ccccc1)CCc1ccccc1	91%	72%	8%
O=C(NCC(=O)N1CCC[C@H]1C(=O)O)[C@@H](Cc1ccccc1)NC(=O)[C@@H]1CCCN1C(=O)CCCc1ccc(O)cc1 ({Butanoyl(4-(4-HOPh))}-P[dF]GP-OH)	81%	1%	1%
Fc1cc(Cl)ccc1Nc1ccnc2cc(-c3ccc(CN4CCSCC4)o3)ccc12	100%	99%	17%
OC(CNCc1ccccc1)c1cc(OCc2ccccc2)cc(OCc2ccccc2)c1 (stereo not drawn)	98%	76%	0%
Cc1cc(NC(=O)c2ccco2)ccc1OC1CCN(Cc2ccccc2)CC1.O=C(O)C(F)(F)F	93%	95%	3%
